Measured values as given in PubChem BioAssay AID1345083 (National Center for Advancing Translational Sciences (NCATS), 2018).
Among all 94,000 compounds or so, about 6,200 (6.6%) were called active. Where a call stands in place of a potency, no number is given. Not shown: some 31% with an inconclusive outcome. The call rests on the fitted dose curve; in most records, active means well fitted inhibition curve with a large enough effect; inconclusive means small, poorly fitted or top-dose-only effect; inactive means flat fitted curve, though single readings scatter. Many of the other results were omitted from the sample, so actives are more common in it than they were.

assay: Cytotoxic Profiling in HEK 293 Cell Line of Diverse Libraries Using Quantitative High-Throughput Screening; conditions: HEK 293 viability, ATP luminescence (CellTiter-Glo), 48-72 h; series mostly up to 115 µM; further: nearly all actives have a fitted effect of over 60% in size
In short: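 Luminescence from cellular ATP, measured with CellTiter-Glo, indicates HEK 293 viability. Cells plated at 250 cells/well are treated with compound for 48 or 72 hr at 37 degree Celsius before reagent addition.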
Potency means the concentration at half of the fitted maximal effect.

Compound | Potency
COCCOC1CN(C2CCN(C(=O)C3CCOCC3)CC2)C12CCCCC2 (configuration not stated) | inactive
Cn1cnc(S(=O)(=O)N[C@@H]2CCOC[C@H]2Oc2ccc(C(N)=O)cc2)c1 | inactive
COC(=O)[C@H](Cc1ccc(OC)cc1)NC(=O)[C@H]1CN(C(=O)c2cccnc2)CCN1C(=O)NC1CCCCC1 | inactive
CN(Cc1cccnc1)C(=O)CCC[C@@H]1[C@H]2CCCN3CCC[C@@H](CN1C(=O)c1cccnc1)[C@@H]23 | inactive
CCOc1ccc(C(=O)N2CCCC(c3noc(COC)n3)C2)cc1 (configuration not stated) | inactive
Cn1nnc(-c2ccc(C(=O)N3CCC4(CCCO4)CC3)cc2)n1 | inactive
CN(Cc1ccc(OC(F)(F)F)cc1)C(=O)C1(C)CCOCC1 | inactive
CC(=O)N[C@@H]1[C@@H](NC(=O)Cc2cccs2)[C@H]2CCO[C@H]21 | inactive
CC(C)N1Cc2cc(C(=O)Nc3cccc4c3CCCC4)sc2C1 | 28.2 µM (active)
COc1ccc(-c2cc(N3CCCC(NC(=O)c4cc(F)ccc4Cl)C3)n[nH]2)cc1 (configuration not stated) | 28.2 µM (active)
CNC(=O)[C@@H]1CN(Cc2ccncc2)C[C@H]1COC | inactive
Fc1ccccc1-c1n[nH]c2c1CN(Cc1cccc3c1OCO3)CC2 | 44.7 µM (active)
C=CCN1CCN(C(=O)C2CCCN(C(=O)c3ccccc3)CCC(=O)NCC2)CC1 (configuration not stated) | inactive
CC(=O)N1CCC(N2CCOC[C@H]2c2ncc(-c3ccc(Cl)s3)[nH]2)CC1 | inactive
c1ccc(-c2nc(C3CCOCC3)nn2CC2COCCO2)cc1 (configuration not stated) | inactive
O=C(CCn1cccn1)N[C@@H]1CN(Cc2ccccc2)C[C@H]1CO | inactive
O=C(C[C@@H]1CCNC[C@@H]1Cc1cc(CSc2ccccc2)on1)NCc1ccc2c(c1)OCO2 | 35.5 µM (active)
COc1ccccc1-c1ccc(C(=O)O)cc1 | inactive
COc1ccc(Nc2ccnc(N3CCC(C(=O)N4CCN(C(C)=O)CC4)CC3)n2)cc1 | inactive
COc1cccc(C(=O)N2CCc3nc(C(C)C)nc(-c4ccc(Cl)cc4)c3C2)c1 | 89.1 µM (active)
O=C(NCc1ccc(Cl)nc1)c1cn2c(n1)CN(C(=O)c1cccnc1)CC2 | inactive

Compound | Potency
CN(Cc1ccc(OC(F)(F)F)cc1)Cc1ccc(-c2ccccc2)cc1 | inactive
Cc1cccc(-c2cccc(NC(=O)C3CCCN(C(=O)CC(F)(F)F)C3)c2)c1 (configuration not stated) | 31.6 µM (active)
Cc1cnc(C2CC2)n1C1CCN(C(=O)C(C)C)CC1 | inactive
O=C(c1ccccc1)N1Cc2ccccc2CC2(CCCN2CC2CCNC2)C1 (configuration not stated) | 79.4 µM (active)
CCn1cc(S(=O)(=O)N2CCc3nn(CC4CC4)c(=O)n3CC2)cn1 | inactive
CCC(=O)N1Cc2ccccc2CC2(CCCN2C)C1 (configuration not stated) | inactive
COCCOC1CCOC2(CCN(C(=O)C3(c4ccc(OC)cc4)CC3)CC2)C1 (configuration not stated) | inactive
COc1ccc(-c2nc(C(C)C)nc3c2CCN(C(=O)Cc2ccccn2)CC3)cc1 | inactive
CCCCN1C(=O)[C@@H]2C[C@@H](O)CN2C2(CN(CC(C)C)C2)C1=O | inactive
O=C(c1ccccc1F)N1CCC(c2nn(-c3ccc(Cl)cc3)c(=O)[nH]2)CC1 | 79.4 µM (active)
Cc1ccccc1CN1CCC2(C1)C(=O)N(C)C(=O)N2C (configuration not stated) | inactive
COc1ccccc1-c1onc(C)c1C(=O)NCc1ccc(Cl)cc1 | inactive
COc1cccc(CN2CCN(C(=O)c3cnc4ccccn4c3=O)CC2=O)c1 | inactive
O=C(c1ccc2nccn2c1)N1CCOCC1 | inactive
CNC(=O)N1CCC2(CC1)CC(Cc1cccc(F)c1)CCO2 (configuration not stated) | inactive
COc1ccc(C(=O)N2CCCC(c3nc(-c4cnccn4)no3)CCNC(=O)CC2)c(OC)n1 (configuration not stated) | inactive
CC(C)(C)c1ccnc(N[C@H]2CO[C@H]3[C@@H]2OC[C@@H]3NC(=O)CC2(CC(=O)O)CCCC2)n1 | inactive
CN1CCN(C(=O)C(C)(C)Oc2nn(Cc3cccc(Cl)c3)c3ccccc23)CC1 | 70.8 µM (active)
CC1=Nc2cc(C(=O)NCc3ccc(C)cc3)ccc2Sc2ccc(Cl)cc21 | 31.6 µM (active)
CC(=O)N1CC2(CCN(CCCn3ccnc3C)CC2)CC1C(=O)O (configuration not stated) | inactive
COC1CCC(C(=O)N2CCC3(CC2)OC(=O)N(Cc2ccccc2)C3(C)c2ccccc2)CC1 (configuration not stated) | inactive

Compound | Potency
CNc1nc(C(=O)NCc2ccc3[nH]c(-c4ccc(F)cc4)c(C)c3c2)cs1 | 39.8 µM (active)
CN(Cc1ccccc1)C(=O)C[C@@H]1O[C@H](CNS(=O)(=O)c2ccc(Cl)cc2)[C@@H](O)[C@H]1O | inactive
O=C(NCc1ccccn1)C1CCN(C(=O)c2ccc(-c3cccs3)cc2)CC1 | inactive
Cc1noc([C@@H]2CC(F)(F)CN2C(=O)c2cc(C)on2)n1 | inactive
Cc1ccccc1CN1CCC(N2CCCC(C(=O)NC3CC3)C2)CC1 (configuration not stated) | inactive
O=C(COc1ccc(F)cc1)N1CCC2(CC1)NCCc1c2[nH]c2ccccc12 | 44.7 µM (active)
CC(=O)N1CCCN(C(=O)C2CCCCN2Cc2ccc(-c3ccsc3)cc2)CC1 (configuration not stated) | inactive
O=C(NC1CCN(Cc2ccc(F)c(F)c2)CC1)c1ccc2nccn2c1 | 44.7 µM (active)
O=C1NCc2ccccc2CC12CCCN(Cc1ccc(F)cc1O)C2 (configuration not stated) | inactive
COCCC(=O)N1CCC2(CCC2NC(=O)COC)CC1 (configuration not stated) | inactive
COc1ccc2c(c1)OCC(C(=O)N1CCCN(c3ncccn3)CC1)C2 (configuration not stated) | inactive
O=C(c1nc(-c2cccnc2)c2cnccn12)N1CCN(c2ncccn2)CC1 | inactive
COCCN1CCC2(CCC1=O)CCN(C(=O)c1sc(C)nc1C)CC2 | inactive
COCc1cc(C[C@@H]2CC[C@H](O)[C@@H](CN(C)C)O2)no1 | inactive
COc1ccc(C2Cn3nnc(C(=O)N4CCC(C(=O)NCc5ccc(C)cc5)CC4)c3CO2)cc1 (configuration not stated) | inactive
Cc1cnc(C(=O)NC2C[C@H]3CC[C@@H](C2)N3C(=O)c2cc(C)n(C)n2)cn1 (some centres not stated) | inactive
COCC(=O)N1C[C@@H](COc2cccnc2)[C@H](c2ccccn2)C1 | inactive
CCCc1noc(-c2ccn3c(CNC(=O)c4ccc(N(C)C)cc4)nnc3c2)n1 | inactive
CCC(CC)C(=O)N[C@H]1C[C@@H](Cc2cc(COc3ccccc3)on2)C1(C)C | 31.6 µM (active)
Cc1ccc(NC(=O)N2CC[C@H]3C(=O)NCCCCCN(Cc4cccnc4)[C@@H]3C2)cc1C | inactive
